Compound activity (PubChem BioAssay)
This is a sample that favours compounds with a hit; in the whole collection about 7.4% have one here.
Luciferase inh – Firefly luciferase inhibition profiling of diverse chemical library using quantitative high-throughput screening; Potency, µM (doses to about 115 µM), actives largely listed as inhibitors; purified P. pyralis luciferase, luminescence, biochemical; 2.5% of 76,000 active; note: % is set by controls: 0 for no effect and ±100 for the full control effect; nearly all actives have a fitted effect of over 65% in size
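Luminescence read by CCD imaging after purified firefly luciferase (10nM final) was added to substrate buffer holding 10uM D-luciferin and 10uM ATP, pH 7.5, pre-dosed with compound.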
SNCA viab count – GF-AFC viability counterscreen for inhibitors of alpha-synuclein gene (SNCA) expression. Potency, µM (titrated, usually from 57.1 µM), for the others: at the top dose activity change, negative = cytotoxicity, usual class: cytotoxic. 0.12% of 150,000 active. HEK-293-SNCA-luc viability, GF-AFC fluorescence, 24 h;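 note: 0% = DMSO-treated cells and -100% = medium-only wells without cells; nearly all actives have a fitted effect of over 30% in size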
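Cytotoxicity counterscreen: after 24 h compound treatment of genome-edited SNCA-luciferase HEK-293 cells, live-cell protease substrate GF-AFC read by fluorescence after 30 min; activity scaled between DMSO (0%) and medium-only (-100%), curves Hill-fitted.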
hNpr1 antagonist – Natriuretic polypeptide receptor (hNpr1) antagonism - Primary qHTS; Atrial natriuretic peptide receptor 1 (Homo sapiens), P16066; HEK293 hNpr1 GloSensor cGMP, ANP-stimulated luminescence; 1.6% of 76,000 active; Potency, µM (titrated, usually from 46.3 µM), for the others: top-dose activity change, negative = inhibition, most hits filed as inhibitors; AID 1347048, 2019; calls by dose curve; note: % is set by controls: 0 for no effect and ±100 for the full control effect; nearly all actives have a fitted effect of over 60% in size
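HEK293 cells stably expressing human Npr1 and cGMP GloSensor pGS-40F, loaded 2 h with 2% GloSensor reagent, given compound 30 min at room temperature. Luminescence read before and 20 min after 0.1 nM hNppA.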
HEK cytotox – Cytotoxic Profiling in HEK 293 Cell Line of Diverse Libraries Using Quantitative High-Throughput Screening | Potency, µM (doses to about 115 µM), inactives show at the highest dose activity change, negative = cytotoxicity, usual class: inhibitors | 6.6% of 94,000 active | AID 1345083, 2018 | HEK 293 viability, ATP luminescence (CellTiter-Glo), 48-72 h; note: % is set by controls: 0 for no effect and ±100 for the full control effect; nearly all actives have a fitted effect of over 60% in size
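HEK 293 cells seeded at 250 cells/well were exposed to compound for 48 or 72 hr at 37 degree Celsius. Viability taken as ATP content by CellTiter-Glo luminescence.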
SNCA expr inhib – Primary qHTS assay for inhibitors of alpha-synuclein gene (SNCA) expression. HEK-293 SNCA-luciferase knock-in, luminescence, 24 h. Potency, µM (titrated, usually from 57.2 µM), inactives show at the highest dose activity change, negative = inhibition, actives largely listed as inhibitors. 0.17% of 140,000 active. AID 1671194, 2021;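 note: plate controls were DMSO cells for no effect and cell-free wells for full effect; nearly all actives have a fitted effect of over 45% in size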
3T3 cytotox – Cytotoxic Profiling in NIH 3T3 Cell Line of Diverse Libraries Using Quantitative High-Throughput Screening; NIH 3T3 viability, CellTiter-Glo ATP luminescence, 48-72 h; Potency, µM (top dose mostly 96.7 µM), inactives show top-dose activity change, negative = cytotoxicity, hits mostly inhibitors; AID 1345082, 2018; 4.3% of 94,000 active; note: % is set by controls: 0 for no effect and ±100 for the full control effect; nearly all actives have a fitted effect of over 55% in size
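Luminescent ATP readout (CellTiter-Glo, 10 min RT) after 48 or 72 hr compound exposure of NIH 3T3 cells seeded at 400 cells/well in 1536-well format; quantitative HTS.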
Npr1 antag conf – Natriuretic polypeptide receptor (hNpr1) antagonism - Confirmation; shares compounds with hNpr1 antagonist; HEK293 hNpr1 cGMP GloSensor luminescence, ANP-stimulated; Potency, µM (top dose mostly 57.6 µM), for inactives: at the highest dose activity change, negative = inhibition, most hits filed as inhibitors; 76% of 1,400 active; calls by dose curve; note: nearly all actives have a fitted effect of over 70% in size
Npr2 selectivity – Natriuretic polypeptide receptor (hNpr2) antagonism - Subtype selectivity assay; shares compounds with hNpr1 antagonist; HEK293 hNpr2 GloSensor cGMP luminescence, CNP-stimulated; Potency, µM (titrated, usually from 57.6 µM), for inactives: top-dose activity change, negative = inhibition, most hits filed as inhibitors; 67% of 1,400 active; calls by dose curve; note: nearly all actives have a fitted effect of over 70% in size
Target sequence (P20594 whole entry, looked up): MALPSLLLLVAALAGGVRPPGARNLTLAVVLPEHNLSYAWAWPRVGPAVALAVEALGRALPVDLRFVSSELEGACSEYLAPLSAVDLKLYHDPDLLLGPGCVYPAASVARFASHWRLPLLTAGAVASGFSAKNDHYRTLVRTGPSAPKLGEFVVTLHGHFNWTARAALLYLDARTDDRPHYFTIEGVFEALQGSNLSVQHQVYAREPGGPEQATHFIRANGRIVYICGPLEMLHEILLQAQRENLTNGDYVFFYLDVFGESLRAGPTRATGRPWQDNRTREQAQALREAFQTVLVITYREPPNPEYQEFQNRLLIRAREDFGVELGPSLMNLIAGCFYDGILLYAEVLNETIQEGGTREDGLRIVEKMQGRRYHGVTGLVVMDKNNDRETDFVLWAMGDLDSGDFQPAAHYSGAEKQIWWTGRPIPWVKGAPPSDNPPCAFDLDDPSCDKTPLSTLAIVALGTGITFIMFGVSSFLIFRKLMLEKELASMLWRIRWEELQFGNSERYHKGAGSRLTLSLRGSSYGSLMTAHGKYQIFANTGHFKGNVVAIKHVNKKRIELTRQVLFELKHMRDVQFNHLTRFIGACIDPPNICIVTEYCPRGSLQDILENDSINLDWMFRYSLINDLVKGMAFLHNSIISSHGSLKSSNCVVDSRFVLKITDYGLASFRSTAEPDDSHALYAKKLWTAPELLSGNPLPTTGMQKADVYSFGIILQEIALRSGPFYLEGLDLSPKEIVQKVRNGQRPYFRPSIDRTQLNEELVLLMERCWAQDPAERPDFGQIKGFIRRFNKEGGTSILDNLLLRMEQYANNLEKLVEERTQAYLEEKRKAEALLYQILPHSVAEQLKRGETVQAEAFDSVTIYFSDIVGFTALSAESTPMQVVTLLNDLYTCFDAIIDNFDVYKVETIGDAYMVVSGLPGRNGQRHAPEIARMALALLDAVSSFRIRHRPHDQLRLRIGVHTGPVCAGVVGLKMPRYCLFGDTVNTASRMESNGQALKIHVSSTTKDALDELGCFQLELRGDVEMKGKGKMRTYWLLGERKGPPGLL
FLuc inh counter – Natriuretic polypeptide receptor (hNpr1) antagonism - Confirmation firefly luciferase (FLuc) inhibition counterscreen. shares compounds with hNpr1 antagonist. purified FLuc enzyme, luminescence, Km substrate. Potency, µM (titrated, usually from 57.6 µM), for the others: at the highest dose activity change, negative = inhibition, usual class: inhibitors. 0.7% of 1,400 active. AID 1347047, 2019; note: series mostly up to about 58 µM; 0% is about no effect
GloSensor ctrl – Natriuretic polypeptide receptor (hNpr1) antagonism - Counterscreen GloSensor control cell line; Potency, µM (titrated, usually from 57.6 µM), inactives show at the highest dose activity change, negative = inhibition, hits mostly inhibitors; HEK293 GloSensor cGMP, SNP-stimulated, luminescence; 69% of 1,400 active; shares compounds with hNpr1 antagonist; calls by dose curve; note: % is set by controls: 0 for no effect and ±100 for the full control effect; nearly all actives have a fitted effect of over 70% in size
Active calls of the source: *; i = inactive; u = inconclusive; x = no result shown; [ ] = remark or other dose. Unless noted, calls come from the whole dose curve; as a rule, active = well fitted curve in the direction sought with a large enough effect; inconclusive = small, poorly fitted or top-dose-only effect, or another doubt; inactive = no such curve, though single readings can be large; an effect the other way counts as inactive or inconclusive. Potency is the fitted concentration of half-maximal effect.

SMILES	Luciferase inh	SNCA viab count	hNpr1 antagonist	HEK cytotox	SNCA expr inhib	3T3 cytotox	Npr1 antag conf	Npr2 selectivity	FLuc inh counter	GloSensor ctrl
O=C(NC1CCN(c2cc(-c3ccc(F)cc3)[nH]n2)CC1)c1cccc2[nH]ccc12	i	-17%	u	40µM*	-6%	40µM*	u	u	-12%	-27%
CC(C)CNC(=O)N1CC(Oc2ccc(-c3noc(C4CCOCC4)n3)cc2)C1	i	-13%	14µM*	u	u	u	4.8µM*	5.4µM*	-17%	4.3µM*
CCC(C)NC(=O)N1CC(Oc2ccc(-c3nc(-c4ccccc4)no3)cc2)C1 (stereo not given)	i	-28%	1.3µM*	-47%	-6%	u	1.9µM*	3.1µM*	-15%	2.2µM*
COc1cccc(C(=O)N2CCc3onc(-c4cccc(F)c4)c3C2)c1OC	i	-13%	10µM*	20µM*	-5%	u	22µM*	22µM*	0%	19µM*
CC(=O)N1Cc2ccccc2CC2(CCN(Cc3ccccc3)C2)C1 (stereo not given)	x	-11%	x	-17%	21%	-4%	-21%	-17%	2%	-13%
COc1ccc(C2(C(=O)N3CCC(Cc4nc(-c5ccc(F)cc5)no4)CC3)CC2)cc1	i	-16%	5.6µM*	u	u	u	4.8µM*	6.1µM*	0%	6.1µM*
CC#CCn1cc2c3c(cccc31)[C@H](CC(C)C)N[C@H](C(=O)N1CCN(C(C)=O)CC1)C2	i	2%[87.6 µM]	5%[70.6 µM]	u	-11%[87.6 µM]	u	x	x	x	x
COc1ccc([C@H]2C[C@@H](O)[C@@H](O)[C@@H]2NCc2ccccc2)cc1	i	-8%[87.6 µM]	u	-23%[172 µM]	-3%[87.6 µM]	1%[174 µM]	x	x	x	x
Cc1nn2c(c1-c1ccnn1C(C)C)N(Cc1cccc(C#N)c1)CCC2	i	u	u	14µM*	2.8µM*	14µM*	2.8µM*	u	-1%[86.2 µM]	u
O=C(NCC1CN(C(=O)Nc2ccccc2)CC12CCOCC2)N1CCCC1 (stereo not given)	x	8%	x	-5%	-7%	-17%	x	x	x	x
COc1ccc(C2(C(=O)N3CCC(Cc4nc(-c5ccccc5)no4)CC3)CC2)cc1	i	-21%	7.9µM*	u	u	u	7.7µM*	9.7µM*	0%	9.7µM*
CCCCn1c(=O)c(C(=O)NCCc2ccccc2F)nc2cccnc21	x	-7%	x	-7%	-10%	-26%	x	x	x	x
O=C1COc2ccc(-c3ccoc3)nc2CN1Cc1ccc(C(F)(F)F)cc1	i	-10%[87.6 µM]	35µM*	u	-20%[87.6 µM]	79µM*	35µM*	35µM*	-1%[86.2 µM]	35µM*
C[S+](=O)([O-])CCn1ncc2cc(OCC3CCN(c4ncc(F)cn4)CC3)ccc21	x	x	x	x	x	x	13µM*	u	3%[86.2 µM]	11µM*
Cc1nn2c(c1-c1ccccc1-c1ccccc1)N(Cc1ccc(C(=O)O)s1)CCC2	i	3%[87.6 µM]	2%[70.6 µM]	u	-15%[87.6 µM]	-9%[138 µM]	x	x	x	x
CC(C)N1CCC(CCNC(=O)CCC[C@H]2NC[C@@H]3C[C@H]2CN(Cc2ccccc2)C3)CC1	i	39%	-10%	2%	25%	i	x	x	x	x
COCCCNc1ncnc2c1CN(c1cccc(C)c1)C(=O)CN2C	x	2%	x	-3%	-8%	-27%	x	x	x	x
O=C(OCc1ccccc1)N1CCCN(c2cc(C3CC(O)C3)ncn2)CC1 (stereo not given)	i	-19%	8.9µM*	u	-25%	-27%	15µM*	15µM*	5%	14µM*
COc1ccc(C(=O)N2CCC(Cc3nncn3-c3ccccc3)C2)cc1F (stereo not given)	x	u	x	i	-7%	1%	x	x	x	x
O=C(NCc1ccccc1)c1ccc2c(c1)OCCN(c1ccccc1)C2	i	-24%[87.6 µM]	u	u	u	u	u	u	-1%[86.2 µM]	u
CC(=O)N(C1CC1)C1CCOC2(CCN(C(=O)c3cc(C)n(C)n3)CC2)C1 (stereo not given)	x	-1%	x	-3%	-12%	-19%	x	x	x	x
CCN(CC)C(=O)N1CCC(Oc2ccc(-c3noc(COC)n3)cc2)C1 (stereo not given)	i	u	7.9µM*	u	17%	-21%	11µM*	14µM*	-6%	12µM*
Cc1ccc(NC(=O)C2CCN(c3cc(C(F)(F)F)ncn3)CC2)cc1	i	-13%	8.9µM*	u	-4%	u	14µM*	15µM*	0%	12µM*
CS(=O)(=O)c1ccc(CN2CC[C@@H](c3ccc4ccccc4c3)[C@H](O)C2)cc1	i	0%	u	40µM*	12%	u	u	u	4%	24µM*
Cc1c(C(C)NC(=O)c2cc(CC(C)C)nn2C)cnn1-c1ccccc1 (stereo not given)	i	-11%	0.28µM*	-81%	-28%	-42%	0.43µM*	0.48µM*	0%	0.43µM*
CC(C)NC(=O)N1CCC2(CC1)CC(c1cccc(C(F)(F)F)c1)=NO2	x	x	x	u	x	-11%	x	x	x	x
